The nature of experiment [1]: Quantitative High-Throughput drug screen in 47 multiple myeloma cell lines against the NCATS MIPE library collection: KMS28PE_JCRB cell viability assay (AID 1918983). Note: nearly all actives have a fitted effect of over 35% in size. Note: potency is the fitted concentration of half-maximal effect. Put shortly:
(§1)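 500 cells/well; MIPE 4.0 drugs pin-transferred; 48 h, 37C, 5% CO2. CellTiter-Glo, 5 min RT, luminescence. Controls: DMSO 100%, media 0%.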

The nature of experiment [2]: Quantitative High-Throughput drug screen in 47 multiple myeloma cell lines against the NCATS MIPE library collection: KMS34_JCRB cell viability assay (AID 1918985). Note: nearly all actives have a fitted effect of over 40% in size. Note: potency is the fitted concentration of half-maximal effect. In outline:
as §1

Experiment [3] in a line: Quantitative High-Throughput drug screen in 47 multiple myeloma cell lines against the NCATS MIPE library collection: OCIMY7_PLB cell viability assay (AID 1918987). Note: nearly all actives have a fitted effect of over 65% in size. Note: potency is the fitted concentration of half-maximal effect. Put shortly: as §1
A short description of experiment [4]: Quantitative High-Throughput drug screen in 47 multiple myeloma cell lines against the NCATS MIPE library collection: OCIMY5_PLB cell viability assay (AID 1918988). Note: nearly all actives have a fitted effect of over 65% in size. Note: potency is the fitted concentration of half-maximal effect. In outline:
as §1

Experiment [5] is described as follows: Quantitative High-Throughput drug screen in 47 multiple myeloma cell lines against the NCATS MIPE library collection: OPM1_PLB cell viability assay (AID 1918989). Note: nearly all actives have a fitted effect of over 40% in size. Note: potency is the fitted concentration of half-maximal effect. In outline: as §1
Experiment [6] in a line: Quantitative High-Throughput drug screen in 47 multiple myeloma cell lines against the NCATS MIPE library collection: XG6_PLB cell viability assay (AID 1919865). Note: nearly all actives have a fitted effect of over 40% in size. Note: potency is the fitted concentration of half-maximal effect. In outline: as §1
The nature of experiment [7]: Quantitative High-Throughput drug screen in 47 multiple myeloma cell lines against the NCATS MIPE library collection: PE2_PLB cell viability assay (AID 1919869). Note: nearly all actives have a fitted effect of over 35% in size. Note: potency is the fitted concentration of half-maximal effect. In outline:
as §1

Experiment [8] is described as follows: Quantitative High-Throughput drug screen in 47 multiple myeloma cell lines against the NCATS MIPE library collection: PCM6_Riken cell viability assay (AID 1919870). Note: nearly all actives have a fitted effect of over 30% in size. Note: potency is the fitted concentration of half-maximal effect. In outline:
as §1

Experiment [9] in a line: Quantitative High-Throughput drug screen in 47 multiple myeloma cell lines against the NCATS MIPE library collection: RPMI8226_ATCC cell viability assay (AID 1919871). Note: nearly all actives have a fitted effect of over 30% in size. Note: potency is the fitted concentration of half-maximal effect. In outline: as §1
Experiment [10] in a line: Quantitative High-Throughput drug screen in 47 multiple myeloma cell lines against the NCATS MIPE library collection: KMS11_JCRBsus cell viability assay (AID 1919873). Note: nearly all actives have a fitted effect of over 50% in size. Note: potency is the fitted concentration of half-maximal effect. Put shortly: as §1
Experiment [11] is described as follows: Quantitative High-Throughput drug screen in 47 multiple myeloma cell lines against the NCATS MIPE library collection: KMS28BM_JCRB cell viability assay (AID 1919874). Note: nearly all actives have a fitted effect of over 35% in size. Note: potency is the fitted concentration of half-maximal effect. Put shortly:
as §1

Experiment [12] in a line: Quantitative High-Throughput drug screen in 47 multiple myeloma cell lines against the NCATS MIPE library collection: U266_ATCC cell viability assay (AID 1919864). Note: nearly all actives have a fitted effect of over 35% in size. Note: potency is the fitted concentration of half-maximal effect. In outline: as §1
Experiment [13] is described as follows: Quantitative High-Throughput drug screen in 47 multiple myeloma cell lines against the NCATS MIPE library collection: XG1_PLB cell viability assay (AID 1919866). Note: nearly all actives have a fitted effect of over 35% in size. Note: potency is the fitted concentration of half-maximal effect. Put shortly:
as §1

The nature of experiment [14]: Quantitative High-Throughput drug screen in 47 multiple myeloma cell lines against the NCATS MIPE library collection: VP6_DJ cell viability assay (AID 1919867). Note: nearly all actives have a fitted effect of over 40% in size. Note: potency is the fitted concentration of half-maximal effect. Put shortly: as §1
Experiment [15] in a line: Quantitative High-Throughput drug screen in 47 multiple myeloma cell lines against the NCATS MIPE library collection: UTMC2_PLB cell viability assay (AID 1919868). Note: nearly all actives have a fitted effect of over 55% in size. Note: potency is the fitted concentration of half-maximal effect. In outline:
as §1

Experiment [16] in a line: Quantitative High-Throughput drug screen in 47 multiple myeloma cell lines against the NCATS MIPE library collection: SKMM1_PLB cell viability assay (AID 1919863). As to conditions: SKMM1 myeloma viability, CellTiter-Glo ATP, 48 h; viability: stronger effect = lower value. In outline:
as §1

Experiment [17] can be described thus: Quantitative High-Throughput drug screen in 47 multiple myeloma cell lines against the NCATS MIPE library collection: OPM2_DSMZ cell viability assay (AID 1919872). Note: nearly all actives have a fitted effect of over 30% in size. Put shortly: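 Primary qHTS used for cherry-picking: cells at 500/well, library compounds for 48 h (37C, 5% CO2), luminescent ATP assay.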

Records with an inconclusive call do not appear. Values without a mark were called inactive. Calls of active or inactive are those of the source. Calls come from the whole dose curve; as a rule, active = well fitted cell-killing curve with a large enough effect; inconclusive = small, poorly fitted or top-dose-only effect, or effect the other way; inactive = no such curve, though single readings can be large or run the other way.

`S=P(N1CC1)(N1CC1)N1CC1`: the Potency entry in experiment [1], in experiment [4], in [5], in [7], in experiment [8] and in experiment [9] was “inactive” each time. The Potency entry in experiment [10] and in experiment [11] was “inactive” each time. Further, the values for the Potency in experiment [2], in [3] and in experiment [6] were 0.0012 µM (active), 13.2 µM (active) and 23.5 µM (active), respectively.

Take `CNC(=O)c1cc(Oc2ccc(NC(=O)Nc3ccc(Cl)c(C(F)(F)F)c3)cc2)ccn1`: the Potency was 26.4 µM (active) in experiment [1]; 20.9 µM (active) in [2]; 3.32 µM (active) in [3]; 23.5 µM (active) in experiment [4]; 10.5 µM (active) in experiment [5]; 23.5 µM (active) in experiment [12]. Besides, the Potency in [6] is 0.148 µM (active); in experiment [13], 5.9 µM (active); in experiment [14], 8.33 µM (active); in [15] it was 9.35 µM (active); in [7], 7.43 µM (active); in experiment [8], 7.43 µM (active). The Potency in [9], in experiment [10] and in experiment [11] was 20.9 µM (active) each time.

For `COc1ccccc1OCC(O)COC(N)=O` (configuration not stated), the Potency entry in experiment [1], in experiment [2], in experiment [5], in experiment [12], in experiment [6] and in [8] was “inactive” throughout. For the same compound, the Potency entry in [9] was “inactive”. Besides, in experiment [16], the viability is 136%.

In the case of `CCOc1cc(N)c(Cl)cc1C(=O)NCC1CN(Cc2ccc(F)cc2)CCO1` (configuration not stated), the Potency result in [1], in experiment [2], in experiment [4], in [12], in [6] and in experiment [13] was “inactive” each time. For the same compound, the Potency result in experiment [15], in experiment [7], in experiment [8], in experiment [9], in experiment [17] and in [10] was “inactive” throughout. For the same compound, the viability in [16] was 114%.

In the case of `COCCCOc1cc(C[C@@H](C[C@H](N)[C@@H](O)C[C@H](C(=O)NCC(C)(C)C(N)=O)C(C)C)C(C)C)ccc1OC`, the Potency result in experiment [1], in experiment [2], in experiment [4], in experiment [5], in experiment [6] and in [13] was “inactive” throughout. For the same compound, the Potency result in experiment [7], in experiment [9], in [17], in [10] and in experiment [11] was “inactive” each time.

In the case of `Cn1c(=O)c2c(ncn2CC(O)CO)n(C)c1=O` (configuration not stated), the Potency result in experiment [1], in experiment [2], in [4], in experiment [5], in [6] and in [8] was “inactive” in each case. In addition, the Potency entry in [9], in experiment [17] and in experiment [10] was “inactive” in each case.

As to `O=C(O)C1CCCN(CCC=C(c2ccccc2)c2ccccc2)C1` (configuration not stated), the Potency result in [1], in [2], in experiment [3], in experiment [4], in experiment [5] and in [6] was “inactive” in each case. Moreover, the Potency result in [13], in experiment [7], in experiment [8], in [9], in [17] and in experiment [10] was “inactive” throughout. Further, the Potency result in experiment [11] is “inactive”.

Consider `O=S(=O)(O)CCS`, for which the Potency entry in experiment [1], in experiment [2], in [3], in experiment [5], in experiment [6] and in experiment [13] was “inactive” throughout. Besides, the Potency result in experiment [15], in experiment [9], in [10] and in experiment [11] was “inactive” each time. The viability in [16] was 136%.

For `CO[C@@H]1[C@@H](OC(N)=O)[C@@H](O)[C@H](Oc2ccc3c(O)c(NC(=O)c4ccc(O)c(CC=C(C)C)c4)c(=O)oc3c2C)OC1(C)C`, the Potency is 4.69 µM (active) in [1]; 1.48 µM (active) in experiment [2]; 5.9 µM (active) in experiment [3]; 8.33 µM (active) in experiment [4]; 5.26 µM (active) in [5]; 6.62 µM (active) in experiment [6]. The results for the Potency in [13] and in experiment [7] were 5.9 µM (active) and 6.62 µM (active), respectively.

For the compound `CCCc1nc(C)c2c(=O)[nH]c(-c3cc(S(=O)(=O)N4CCN(CC)CC4)ccc3OCC)nn12`, the Potency in experiment [1] is 8.33 µM (active); in experiment [2], 3.72 µM (active); in experiment [3], 5.9 µM (active); in experiment [4] it was 5.9 µM (active); in [5] it was 7.43 µM (active); in [12], 5.9 µM (active). Further, the Potency in [6] is 4.69 µM (active); in experiment [14], 5.9 µM (active); in experiment [7], 5.9 µM (active); in experiment [8], 5.26 µM (active); in [9], 9.35 µM (active); in experiment [10] it was 2.96 µM (active). Also, the Potency in experiment [11] is 3.72 µM (active).

Take `OCc1ccc(-c2nn(Cc3ccccc3)c3ccccc23)o1`: the Potency result in experiment [1], in experiment [2], in experiment [7], in [8], in [10] and in experiment [11] was “inactive” throughout. The figures for the Potency in experiment [4], in experiment [5] and in [9] were 16.6 µM (active), 18.7 µM (active) and 4.18 µM (active), respectively.

For the compound `O=C(O)c1cc(=O)[nH]c(=O)[nH]1`, in experiment [1], the Potency was 5.9 µM (active). The Potency entry in experiment [2], in [5], in [12], in experiment [6], in experiment [14] and in [7] was “inactive” in each case. The Potency result in experiment [8], in experiment [9], in experiment [17] and in experiment [10] was “inactive” each time. For the same compound, the viability in experiment [16] was 112%.

`COc1cnc(NS(=O)(=O)c2ccc(N)cc2)nc1`: the Potency result in [1], in experiment [2], in [4], in experiment [12], in experiment [9] and in experiment [17] was “inactive” throughout. For the same compound, the viability in experiment [16] was 141%. The Potency in experiment [14] was 20.9 µM (active).

Consider `CCN[C@H]1C[C@H](C)S(=O)(=O)c2sc(S(N)(=O)=O)cc21`, for which the Potency result in [1], in experiment [2], in experiment [4], in experiment [5], in experiment [12] and in experiment [10] was “inactive” in each case. Moreover, in experiment [11], the Potency result is “inactive”.

Take `CCCOc1ccc(C(=O)OCCN(CC)CC)cc1N`: the Potency result in experiment [1], in experiment [2], in experiment [4], in [5], in [6] and in experiment [13] was “inactive” each time. For the same compound, the Potency result in experiment [7], in [8], in [9] and in [17] was “inactive” throughout. In addition, the viability in experiment [16] was 118%. The Potency is 9.35 µM (active) in experiment [14] and 14.8 µM (active) in [10].

On to `CCN(C)C(=O)Oc1cccc([C@H](C)N(C)C)c1`, for which the Potency entry in experiment [1], in experiment [2], in experiment [4], in experiment [5], in experiment [13] and in [7] was “inactive” in each case. Further, the Potency entry in [17] and in experiment [10] was “inactive” in each case.

As to `COc1cc2nc(N3CCCN(C)CC3)nc(NC3CCN(Cc4ccccc4)CC3)c2cc1OC`, the Potency is 16.6 µM (active) in experiment [1]; 8.33 µM (active) in [2]; 6.62 µM (active) in [3]; 11.8 µM (active) in experiment [4]; 2.35 µM (active) in [5]; 2.35 µM (active) in [12]. In addition, the Potency in experiment [6] is 2.35 µM (active); in experiment [14] it was 4.69 µM (active); in experiment [7], 2.35 µM (active); in experiment [8] it was 3.72 µM (active); in experiment [9], 9.35 µM (active); in experiment [10], 4.69 µM (active). In addition, the Potency in experiment [11] was 10.5 µM (active).

As a reminder, the viability is a read-out of living cells in per cent, often relative to untreated cells.

Source of the values: PubChem BioAssay (NCATS).
